Measurements as given in PubChem BioAssay AID1903 (Southern Research Specialized Biocontainment Screening …, 2009).
In all, about 310,000 compounds went through this assay and about 1,200 (0.39%) were called active. How the calls were made is not given here. A selection follows. Potency and affinity values are given separately.

target: Large T antigen (Simian virus 40) (UniProt P03070); assay: SV40 large T antigen inhibitors, biochemical (AID 1903); details: SV40 large T antigen ATPase/helicase inhibition assay; at 20 µM; active compounds read high
Sequence (P03070 whole entry, looked up): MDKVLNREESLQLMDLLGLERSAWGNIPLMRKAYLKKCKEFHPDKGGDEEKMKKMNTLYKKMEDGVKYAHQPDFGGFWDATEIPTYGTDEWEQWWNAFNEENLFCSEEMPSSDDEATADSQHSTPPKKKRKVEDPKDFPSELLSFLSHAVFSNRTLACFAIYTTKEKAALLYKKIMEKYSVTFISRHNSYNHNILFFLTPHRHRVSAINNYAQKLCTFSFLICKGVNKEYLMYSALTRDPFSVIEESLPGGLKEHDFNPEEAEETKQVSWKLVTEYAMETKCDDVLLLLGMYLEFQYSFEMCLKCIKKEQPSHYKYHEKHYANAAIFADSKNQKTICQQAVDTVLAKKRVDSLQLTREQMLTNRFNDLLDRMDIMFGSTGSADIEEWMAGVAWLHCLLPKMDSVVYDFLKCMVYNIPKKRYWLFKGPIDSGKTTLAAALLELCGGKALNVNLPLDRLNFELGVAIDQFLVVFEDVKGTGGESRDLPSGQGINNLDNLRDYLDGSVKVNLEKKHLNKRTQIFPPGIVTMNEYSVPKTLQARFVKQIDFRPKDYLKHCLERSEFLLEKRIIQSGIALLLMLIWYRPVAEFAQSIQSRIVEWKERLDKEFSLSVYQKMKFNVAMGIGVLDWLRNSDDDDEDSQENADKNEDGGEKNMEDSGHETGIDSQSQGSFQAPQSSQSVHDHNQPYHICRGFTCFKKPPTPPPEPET

inhibition, inactive:
COc1cccc(NC(=S)N2CCCC2c2ccc(OC)c(OC)c2)c1 (configuration not stated) 12.4%
O=c1c2ccccc2sn1-c1ccc(S(=O)(=O)N2CCCC2)cc1 9.42%
Cc1ccc(-c2nn(C)c(=O)c3ccccc23)cc1S(=O)(=O)N1CCCC1 0.12%
CN(C)S(=O)(=O)c1cccc(N2C(=O)CC3(CCCCC3)CC2=O)c1 7.26%
O=C(O)c1ccccc1NS(=O)(=O)c1ccc2ccccc2c1 -0.61%
CCn1nc(C(=O)OCc2cccc(S(=O)(=O)N(C)C)c2)c2ccccc2c1=O 8.67%
O=C(O)c1ccccc1NS(=O)(=O)c1cccc(C(F)(F)F)c1 9.6%
CC(C)=CCc1c(O)ccc2c1OC(c1ccc(O)c(O)c1)CC2=O (configuration not stated) 17%
O=C1CC(c2ccc(O)c(O)c2)Oc2cc(O)cc(O)c21 (configuration not stated) 45.5%
Cc1ccc(OCCCCN2CCC(C)CC2)c(Br)c1 3.72%
Cc1ccc(C=C2C(=O)c3ccccc3C2=O)o1 12.7%
O=C1/C(=C\c2ccc(Br)o2)Cc2ccccc21 6.99%
O=C(COc1ccc(F)cc1F)N1CCCCCCC1 1.37%
Oc1cccc(NC(=S)Nc2ccccc2)c1 21.3%
Cc1cccc(OCC(=O)Nc2ccc(N3CCCC3)cc2)c1C -18.4%
O=C(NC(=S)Nc1ccc(Cl)cc1)c1cncc(Br)c1 10.2%
O=C(O)c1ccc(NC(=S)NC(=O)c2cncc(Br)c2)cc1 13.1%
COc1ccc(NC(=S)NC(=O)c2ccccc2Cl)cc1 9.58%
O=C(NC(=S)Nc1ccccc1O)c1ccccc1Cl 13.8%
CCOc1ccc(-c2ccc3nnc(SCC(=O)NCC4CCCO4)n3n2)cc1 (configuration not stated) 20.9%
c1ccc2cc(Cn3ccnc3)ccc2c1 5.43%
C/C(=N\NC(=O)COc1ccc(C)cc1[N+](=O)[O-])c1cccs1 15%
N#Cc1ccc(CSc2nc(N)cc(N)n2)cc1 -0.44%
CC(C)CCn1c(=O)c2ccccc2n2c(CN3CCCC3)nnc12 15.1%
Cn1c(=O)c2ccccc2n2c(=S)[nH]nc12 1.39%
CC(C)CCn1c(=O)c2ccccc2n2c(CCl)nnc12 12.5%
CCOCCCn1c(=O)c2ccccc2n2c(=S)[nH]nc12 31.1%
O=C(Nc1ccc(S(=O)(=O)Nc2ncccn2)cc1)c1cnc(Cl)c(Cl)c1 24.8%
Cc1ccn(CCC(=O)Nc2ccc(-c3ccno3)cc2)n1 10.3%
C=C(c1cccc2ccccc12)P(=O)(O)O 8.15%
CCOC(=O)c1c(NC(=O)COC(=O)c2nc(Cl)ccc2Cl)sc(C(=O)N(C)C)c1C 3.76%
Cc1ccc(NC(=O)c2ccc(COc3ccccc3)o2)nc1 -5.11%
Cc1nc2ncccn2c1-c1csc(Nc2ccccc2)n1 16.1%
CCN(CC)c1ccc(Nc2nc(-c3cccnc3)cs2)cc1 20.5%
Fc1ccc(Nc2nc(-c3cccnc3)cs2)cc1 6.02%
Cc1ccc(Nc2nc(-c3c(C)nc4ncccn34)cs2)cc1 17.2%
O=S(=O)(c1cccs1)N1CCC2(CC1)OCCN2S(=O)(=O)c1ccccc1 11.8%
CN(Cc1c(C(=O)N/N=C/c2ccccc2)nnn1-c1nonc1N)c1ccccc1 -1.98%
Cc1c(C(=O)N2CC(C)OC(C)C2)[nH]c2ccc(Br)cc12 (configuration not stated) 0.93%
CCOC(=O)C(NCc1ccc(OC)cc1)(NC(C)=O)C(F)(F)F (configuration not stated) 0.08%
O=C1NC(=O)/C(=C\c2ccccc2OCc2ccc([N+](=O)[O-])cc2)N1 16%
O=Cc1ccccc1OCCOc1ccc([N+](=O)[O-])cc1 26.7%
C=CCn1c(-c2cccc(Cl)c2)n[nH]c1=S 4.07%
CCCCCC(=O)NNC(=S)NC(C)=O 7.61%
CCOc1ccc(C(=O)CN2CCN(S(=O)(=O)c3ccc(F)cc3)CC2)cc1 6.42%
CC(C)(C)C(=O)CN1CCN(S(=O)(=O)c2ccc(F)cc2)CC1 1.15%
Cc1ccc(S(=O)(=O)N2CCN(Cc3cc(C(C)C)ccc3O)CC2)cc1 -1.91%
COc1cc(NC(=O)CN2CCN(S(=O)(=O)c3ccc(C(C)C)cc3)CC2)cc(OC)c1 4.71%
Cc1ccc(C)c(NC(=O)CN(C)C(=O)c2cc3c(s2)CCCCC3)c1 17%
C=CCNC(=O)COCc1cc(-c2ccc3c(c2)OCO3)on1 7.76%
CN(C)C(=O)CSc1nnc(-c2ccc(S(=O)(=O)N3CCCC3)cc2)n1C -1.24%
C/C(=N/OC(=O)CC(C)C)c1cc(-c2ccc(Cl)cc2)no1 4.31%
O=C(CCN1CCOCC1)N/N=C/c1cc([N+](=O)[O-])ccc1OC(F)F 5.27%
Cc1ccccc1-c1nnn(CC(=O)N2CCN(C(=O)c3ccco3)CC2)n1 14.3%
CCCOc1ccc(C(=O)Nn2c(C)nc3ccccc3c2=O)cc1 1.86%
Nc1ncnc(N)c1N=Nc1ccccc1 8.05%
Nc1ncc(Br)cc1N=Cc1ccccc1 9.46%
C=CCN(C(=O)c1ccccc1)c1ccc(OC)cc1 -2.78%
O=C(c1ccco1)N1CCN(C(=O)c2cc(-c3ccc(F)cc3)no2)CC1 8.37%
CC(C)CNC(=O)c1cc(-c2ccc3c(c2)OCO3)on1 4.96%
COc1ccc2c(c1)S(=O)(=O)c1ccccc1N2 1.87%
Cc1nc(SCC(=O)N2c3ccccc3Sc3ccccc32)n[nH]1 12.6%
O=C(CSc1nnc(-c2ccccc2)n1-c1ccccc1)N1c2ccccc2Sc2ccccc21 4.91%
O=C(O)CCc1ccc(S(=O)(=O)Nc2ccccc2C(=O)NCCc2ccccc2)cc1 6.21%
CCOC(=O)C(CN1CCCC1)c1ccccc1 (configuration not stated) 6.65%
COc1cccc(/C=N/NC(=O)C(=O)N2CCCCCC2)c1O 28.6%
CCCc1cc(=O)[nH]c(N/N=C/C=C\c2ccccc2)n1 6.47%
O=C(N/N=C/c1c[nH]c2ccccc12)c1cccc(O)c1 16%
O=C(N/N=C\c1c[nH]c2ccccc12)c1ccc(O)cc1 18%
Cc1cc(C)nc(N/N=C/c2c[nH]c3ccccc23)n1 33.8%
Cc1cc(N/N=C/c2c[nH]c3ccccc23)c2ccccc2n1 5.53%
Cc1cc(C)c(COCc2cc(/C=N/O)c(C)cc2C)cc1/C=N/O -0.28%
C=CCN1C(=O)C(Cc2ccccc2)SC1=Nc1ccc(C(=O)O)cc1 (configuration not stated) 25.5%
C/C(=N\NC(=O)c1ccc(N)cc1)C1CC1 9.62%
CCN1CCN(C(=O)Cn2ncc3c([nH]c4ccc(C)cc43)c2=O)CC1 9.03%
Cc1cccc(NC(=S)NCc2ccc3c(c2)cc(C)n3C)c1C 5.14%
Cc1cc(C)nc(SCc2cc(=O)c(OC(=O)c3ccc(S(=O)(=O)N(C)C)cc3)co2)n1 22.4%
Cc1ccnc(SCc2cc(=O)c(OC(=O)c3ccc(S(=O)(=O)N4CCCC4)cc3)co2)n1 48.9%
Cc1ccnc(SCc2cc(=O)c(OC(=O)c3ccc(S(=O)(=O)N(C)C)cc3)co2)n1 15.9%
Cc1cc(C)nc(SCc2cc(=O)c(OC(=O)c3ccc(Cl)c([N+](=O)[O-])c3)co2)n1 9.56%
Cc1ccc(NC(=O)CN(C)C(=O)C2COc3ccccc3O2)cc1 (configuration not stated) 6.98%
Cc1ccc(S(=O)(=O)NC2=NCN(CC(=O)O)CN2)cc1 7.75%
CC(=O)n1cc([C@H]2C=C(C(=O)N3CCN(Cc4ccc5c(c4)OCO5)CC3)O[C@@H](OCCCCO)C2)c2ccccc21 21.8%
CCOc1ccc(CNS(=O)(=O)c2ccc3c(c2)CC(=O)N3C)cc1 11.9%
CCOc1ccc(Oc2nc(Nc3ccc(C)cc3)nc(N(C)C)n2)nn1 -0.33%
COc1ccc(-n2ncc3c(=O)n(CC(=O)Nc4ccc(S(=O)(=O)N5CCOCC5)cc4)cnc32)cc1 5.14%
COC(=O)C(N)Cc1ccc(O)c(O)c1 (configuration not stated) 20.9%
COC(=O)[C@@H](N)Cc1ccc(O)c(O)c1 10%
COC(=O)c1ccc(NC(=O)COc2cccc3c2OC(C)(C)C3)cc1 -1.91%
COc1cc(/C=N\Nc2nc(-c3ccc(C)cc3)c(NC(C)=O)s2)ccc1O 35.9%
CC(=O)Nc1sc(N/N=C\c2ccccc2Cl)nc1-c1cccs1 34.5%
CC(=O)Nc1sc(N/N=C\c2ccccc2)nc1-c1cccs1 21%
CCOc1cc(/C=N\Nc2nc(-c3ccc(C)cc3)c(NC(C)=O)s2)ccc1O 26.6%
CC(=O)Nc1sc(N/N=C\c2cccc(Cl)c2)nc1-c1cccs1 18.8%
CC(=O)Nc1sc(N/N=C\c2ccccc2F)nc1-c1cccs1 9.59%
OCCN(CCO)c1ccc(C(c2ccc(Cl)cc2)c2ccc(N(CCO)CCO)cc2Cl)c(Cl)c1 2.12%
COC(=O)c1c(-c2ccccc2)noc1-c1ccccc1 8.1%
